{"source": "the supplement of paper PMC4466140", "test_in_all_cases": "SPOT peptide array binding signal intensity (averaged, normalized) (arbitrary units (background-subtracted, floor 0; scale differs between SH3 domains)); higher = stronger binding of the SH3 domain to the peptide", "key": {"[1]": {"molecular_target": "CaNbp2", "outline": "(§1)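 GST-fused SH3 domains from four yeast species were expressed in E. coli BL21(DE3), purified on glutathione Sepharose and incubated at 10 μg/ml overnight at 4°C in TBS-based blocking buffer on cellulose membranes carrying synthetic 15-mer peptides, with cysteines replaced by serines. Bound protein was detected with anti-GST antibody, an HRP anti-mouse secondary and luminol, then imaged and quantified with Genespotter. Binding signal is the normalized, background-subtracted spot intensity averaged over replicates, in arbitrary units that differ between domains.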"}, "[2]": {"molecular_target": "CaRvs167", "outline": "as §1"}, "[3]": {"molecular_target": "CaRvs167-3", "outline": "as §1"}, "[4]": {"molecular_target": "CaSho1", "outline": "as §1"}, "[5]": {"molecular_target": "CaSla1-D1-D2", "outline": "as §1"}, "[6]": {"molecular_target": "CaSla1-D3", "outline": "as §1"}, "[7]": {"molecular_target": "ScAbp1", "outline": "as §1"}, "[8]": {"molecular_target": "ScBbc1", "outline": "as §1"}, "[9]": {"molecular_target": "ScBem1-D1", "outline": "as §1"}, "[10]": {"molecular_target": "ScBzz1-D1", "outline": "as §1"}, "[11]": {"molecular_target": "ScBzz1-D2", "outline": "as §1"}, "[12]": {"molecular_target": "ScCyk3", "outline": "as §1"}, "[13]": {"molecular_target": "ScFus1", "outline": "as §1"}, "[14]": {"molecular_target": "ScHof1", "outline": "as §1"}, "[15]": {"molecular_target": "ScHse1", "outline": "as §1"}, "[16]": {"molecular_target": "ScLsb1", "outline": "as §1"}, "[17]": {"molecular_target": "ScLsb2", "outline": "as §1"}, "[18]": {"molecular_target": "ScLsb3", "outline": "as §1"}, "[19]": {"molecular_target": "ScLsb4", "outline": "as §1"}, "[20]": {"molecular_target": "ScMyo3", "outline": "as §1"}, "[21]": {"molecular_target": "ScMyo5", "outline": "as §1"}, "[22]": {"molecular_target": "ScNbp2", "outline": "as §1"}, "[23]": {"molecular_target": "ScPex13", "outline": "as §1"}, "[24]": {"molecular_target": "ScRvs167", "outline": "as §1"}, "[25]": {"molecular_target": "ScSho1", "outline": "as §1"}, "[26]": {"molecular_target": "ScSla1-D1-D2", "outline": "as §1"}, "[27]": {"molecular_target": "ScSla1-D3", "outline": "as §1"}, "[28]": {"molecular_target": "SpAbp1-D1", "outline": "as §1"}, "[29]": {"molecular_target": "SpBbc1", "outline": "as §1"}, "[30]": {"molecular_target": "SpBzz1-D1", "outline": "as §1"}, "[31]": {"molecular_target": "SpBzz1-D2", "outline": "as §1"}, "[32]": {"molecular_target": "SpCyk3", "outline": "as §1"}, "[33]": {"molecular_target": "SpHof1", "outline": "as §1"}, "[34]": {"molecular_target": "SpHof1-2", "outline": "as §1"}, "[35]": {"molecular_target": "SpHof1-3", "outline": "as §1"}, "[36]": {"molecular_target": "SpHse1", "outline": "as §1"}, "[37]": {"molecular_target": "SpLsb1", "outline": "as §1"}, "[38]": {"molecular_target": "SpLsb4", "outline": "as §1"}, "[39]": {"molecular_target": "SpMyo1", "outline": "as §1"}, "[40]": {"molecular_target": "SpNbp2", "outline": "as §1"}, "[41]": {"molecular_target": "SpPex13", "outline": "as §1"}, "[42]": {"molecular_target": "SpRvs167", "outline": "as §1"}, "[43]": {"molecular_target": "SpSla1-D1-D2", "outline": "as §1"}, "[44]": {"molecular_target": "SpSla1-D3", "outline": "as §1"}}}
{"binder": "MARRRLPDRPPNGIG", "values": [{"measurement": "SPOT peptide array binding signal intensity", "setting": "[1]", "result": 1660}, {"measurement": "SPOT peptide array binding signal intensity", "setting": "[2]", "result": 923}, {"measurement": "SPOT peptide array binding signal intensity", "setting": "[3]", "result": 25.5}, {"measurement": "SPOT peptide array binding signal intensity", "setting": "[4]", "result": 794}, {"measurement": "SPOT peptide array binding signal intensity", "setting": "[5]", "result": 1100}, {"measurement": "SPOT peptide array binding signal intensity", "setting": "[6]", "result": 138}, {"measurement": "SPOT peptide array binding signal intensity", "setting": "[7]", "result": 135}, {"measurement": "SPOT peptide array binding signal intensity", "setting": "[8]", "result": 126}, {"measurement": "SPOT peptide array binding signal intensity", "setting": "[9]", "result": 7}, {"measurement": "SPOT peptide array binding signal intensity", "setting": "[10]", "result": 29}, {"measurement": "SPOT peptide array binding signal intensity", "setting": "[11]", "result": 33}, {"measurement": "SPOT peptide array binding signal intensity", "setting": "[12]", "result": 22.5}, {"measurement": "SPOT peptide array binding signal intensity", "setting": "[13]", "result": 61}, {"measurement": "SPOT peptide array binding signal intensity", "setting": "[14]", "result": 53.2}, {"measurement": "SPOT peptide array binding signal intensity", "setting": "[15]", "result": 241}, {"measurement": "SPOT peptide array binding signal intensity", "setting": "[16]", "result": 434}, {"measurement": "SPOT peptide array binding signal intensity", "setting": "[17]", "result": 176}, {"measurement": "SPOT peptide array binding signal intensity", "setting": "[18]", "result": 3700}, {"measurement": "SPOT peptide array binding signal intensity", "setting": "[19]", "result": 1540}, {"measurement": "SPOT peptide array binding signal intensity", "setting": "[20]", "result": 7}, {"measurement": "SPOT peptide array binding signal intensity", "setting": "[21]", "result": "≤ 0"}, {"measurement": "SPOT peptide array binding signal intensity", "setting": "[22]", "result": 523}, {"measurement": "SPOT peptide array binding signal intensity", "setting": "[23]", "result": 438}, {"measurement": "SPOT peptide array binding signal intensity", "setting": "[24]", "result": 2820}, {"measurement": "SPOT peptide array binding signal intensity", "setting": "[25]", "result": 1560}, {"measurement": "SPOT peptide array binding signal intensity", "setting": "[26]", "result": 1290}, {"measurement": "SPOT peptide array binding signal intensity", "setting": "[27]", "result": 100}, {"measurement": "SPOT peptide array binding signal intensity", "setting": "[28]", "result": 1340}, {"measurement": "SPOT peptide array binding signal intensity", "setting": "[29]", "result": 43.8}, {"measurement": "SPOT peptide array binding signal intensity", "setting": "[30]", "result": 450}, {"measurement": "SPOT peptide array binding signal intensity", "setting": "[31]", "result": 9}, {"measurement": "SPOT peptide array binding signal intensity", "setting": "[32]", "result": 221}, {"measurement": "SPOT peptide array binding signal intensity", "setting": "[33]", "result": 1210}, {"measurement": "SPOT peptide array binding signal intensity", "setting": "[34]", "result": 1530}, {"measurement": "SPOT peptide array binding signal intensity", "setting": "[35]", "result": 3040}, {"measurement": "SPOT peptide array binding signal intensity", "setting": "[36]", "result": 104}, {"measurement": "SPOT peptide array binding signal intensity", "setting": "[37]", "result": 178}, {"measurement": "SPOT peptide array binding signal intensity", "setting": "[38]", "result": 5420}, {"measurement": "SPOT peptide array binding signal intensity", "setting": "[39]", "result": 52.8}, {"measurement": "SPOT peptide array binding signal intensity", "setting": "[40]", "result": 144}, {"measurement": "SPOT peptide array binding signal intensity", "setting": "[41]", "result": 123}, {"measurement": "SPOT peptide array binding signal intensity", "setting": "[42]", "result": 1670}, {"measurement": "SPOT peptide array binding signal intensity", "setting": "[43]", "result": 393}, {"measurement": "SPOT peptide array binding signal intensity", "setting": "[44]", "result": 23}]}
